Reference: ChEMBL document CHEMBL3988442, “University of Dundee, Small-Polar-MMV Screening Library” (2021)

Assays:
[1] = molecular target: T1, Aspartate--tRNA(Asp/Asn) ligase (Mycobacterium tuberculosis (strain ATCC 25618 / H37Rv)) (UniProt P9WFW3); assay: Assay for Asp RNA synthetase-1 from Mycobacterium tuberculosis; type: functional; design: scale not given: direction of the effect not stated beside the values; settings: 30 µM; further: in the data most compounds retested in dose-response had high values
T1 sequence (whole entry): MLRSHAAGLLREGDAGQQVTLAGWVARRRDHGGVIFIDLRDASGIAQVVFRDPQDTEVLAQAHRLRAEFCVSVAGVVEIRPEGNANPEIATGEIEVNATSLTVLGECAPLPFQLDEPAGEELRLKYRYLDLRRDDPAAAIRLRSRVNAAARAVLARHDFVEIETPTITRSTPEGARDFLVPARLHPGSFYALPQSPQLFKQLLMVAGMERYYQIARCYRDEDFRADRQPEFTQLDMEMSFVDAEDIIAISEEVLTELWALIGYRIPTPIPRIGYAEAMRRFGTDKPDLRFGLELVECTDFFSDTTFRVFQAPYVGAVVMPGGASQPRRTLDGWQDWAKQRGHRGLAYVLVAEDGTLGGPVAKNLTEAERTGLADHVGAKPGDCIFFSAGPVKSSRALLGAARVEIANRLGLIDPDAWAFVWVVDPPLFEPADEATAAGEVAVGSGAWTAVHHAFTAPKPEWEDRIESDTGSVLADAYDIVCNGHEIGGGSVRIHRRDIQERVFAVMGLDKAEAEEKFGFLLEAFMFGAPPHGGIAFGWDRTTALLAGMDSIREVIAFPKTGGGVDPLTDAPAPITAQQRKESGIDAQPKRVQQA

[2] = molecular target: Shiga toxin 2 (Escherichia coli O157:H7) (UniProt P09385+P09386); assay: E. coli 0.157:H7 Shiga Toxin SOP - stx2 screening assay; type: functional; design: scale not given: direction of the effect not stated beside the values; settings: 30 µM

Row | Compound | Percent Effect [1] [%] | Percent Effect [2] [%]
1 | O=C(Cc1csc(-c2ccc(Cl)cc2)n1)NC(C(=O)O)c1ccccc1 (stereo not given) | 1.86 | -21.9
2 | COC[C@@]12CC[C@@H](N3CCOCC3)C[C@H]1CCN(c1ncccn1)C2 | -4.45 | 17.6
3 | Cc1cc2cc(C(=O)N3CC[C@H](O)[C@]4(CCCO4)C3)ccc2o1 | 1.13 | -10.1
4 | c1cnc(-c2nc(CN3CCOC(Cn4cncn4)C3)cs2)nc1 (stereo not given) | 9.26 | 18.3
5 | CC(=O)NCCNC(=O)CN1CCN(Cc2nccn2C)C(C)C1 (stereo not given) | 2.19 | 2.09
6 | CN(C)C(=O)N1CCN(C(=O)CCc2ccccc2)[C@H]2CS(=O)(=O)C[C@H]21 | 3.33 | -13.3
7 | O=c1ccc2c(n1CCN1CCCC1)CCN(Cc1ccoc1)CC2 | -2.69 | -1.66
8 | O=C(CC1CCCC1)N1CCCC(c2n[nH]c3nccnc23)C1 (stereo not given) | -1.74 | 19.5
9 | CNS(=O)(=O)c1cc(C(=O)NC2CCOc3ccccc32)cc(C)c1C (stereo not given) | -2.19 | 3.19
10 | CNS(=O)(=O)c1ccc(C(=O)NCCc2ccccn2)cc1 | 9.16 | 14.4
11 | O=C(Cc1ccccn1)N1C[C@@H]2CC[C@H](C1)N(Cc1ccccc1)C2=O | -1.24 | -4.09
12 | Cc1cnn(CC2CCCN2C(=O)c2cccc(-n3cnnn3)c2)c1 (stereo not given) | -7.68 | 9.64
13 | CCC(C)(C)NC(=O)CN(C)C(c1cccc(F)c1)c1ccccn1 (stereo not given) | -1.18 | 15.1
14 | COc1ccc(C2=CCN(C(=O)CN(C)CC(C)C#N)CC2)cc1 (stereo not given) | -3.34 | -65.5
15 | CN(C)S(=O)(=O)N1CCC(Oc2ccc(C#N)cn2)CC1 | 5.76 | -4.88
16 | O[C@H]1[C@H](n2cc(-c3cccnc3)nn2)c2ccccc2C12CCNCC2 | -2.48 | 7.64
17 | CO[C@@H]1CC[C@@H](N(C)C(=O)COc2ccc(F)cc2)[C@H]1O | 3.81 | 28.3
18 | COc1ccnc(N2CCN(C(=O)c3csc(C(C)C)n3)CC2)n1 | -5.15 | -4.83
19 | COc1ccc(F)cc1C(C)NC(=O)c1nnc(C)s1 (stereo not given) | 1.79 | -5.21
20 | N#Cc1ccnc(N2CCN(Cc3cccc(F)c3)CC2)c1 | -3.46 | 12.2
21 | COc1cccc(CNCCc2cc(F)cc3c2OCOC3)c1 | -4.9 | -27.3
22 | COc1c(CNC2CCc3cc(F)ccc32)c(C)nn1C (stereo not given) | -5.95 | 7.74
23 | CCN1CCN(c2nc(C(C)C)nc3c(C)nn(CC)c23)CC1 | -2.11 | -52.4

Row | Compound | Percent Effect [1] [%] | Percent Effect [2] [%]
24 | CC(C)c1ncc(S(C)(=O)=O)c(C2CCCNC2)n1 (stereo not given) | -1.91 | 10.4
25 | O=C1CC[C@H]2[C@H](CCN2C(=O)C2CCCO2)N1CCN1CCCC1 (stereo not given in full) | -1.39 | 4.3
26 | Cc1cc(C)n(C2CN(CC(=O)NC3CCOCC3)C2)n1 | -1.88 | -2.98
27 | CCc1n[nH]c(C2CN(C(=O)c3cc4c(s3)CCCC4)CCO2)n1 (stereo not given) | -1.69 | 4.53
28 | CC(C)N(C)Cc1nnc2n1CCCN(C(=O)c1ccco1)C2 | 1.27 | -12.8
29 | O=C(NCCCN1CCc2ccccc2C1)c1cccnc1O | -2.28 | -68.5
30 | O=C(c1ccc[nH]1)N1C[C@H]2CC[C@@H]1CN(C1Cc3ccccc3C1)C2 | 2.83 | 10.5
31 | CC(NC(=O)c1cc(-c2cccc(Cl)c2)no1)C(=O)N1CCCC1 (stereo not given) | 0.15 | -14.8
32 | Cc1cc(CN2Cc3ccccc3CC2c2nnc(C)o2)on1 (stereo not given) | -0.894 | 8.24
33 | CN1CCN(c2ncc3c(=O)n(-c4cccc(F)c4)c(=O)[nH]c3n2)CC1 | 11.2 | -20.7
34 | O=C(NCCC1CCCO1)c1ccccc1N1CCOCC1 (stereo not given) | -8.37 | -3.88
35 | CN(C)c1ccc(CCNC(=O)NCc2ccc(N(C)C)nc2)cc1 | 2.84 | 5.6
36 | Cc1cccc(-c2noc(CN3CCCC(Cn4cncn4)C3)n2)c1 (stereo not given) | -2.23 | -1.3
37 | COCCC(=O)N1CC2(CCN(Cc3ccoc3)C2)C1 | 5.6 | -19.5
38 | Cc1cnccc1CN1CC[C@@](C)(O)[C@H](Oc2ccccc2)C1 | -5.05 | -31
39 | COc1cccc(CNCc2nnc3n2CC(C(F)(F)F)CC3)c1 (stereo not given) | -0.0987 | -19.1
40 | COC[C@H]1CCC[C@]12CN(CCc1ccccc1)CCO2 | -1.02 | -22
41 | O=C(N[C@@H]1CCNC[C@H]1O)c1ccc(F)c(Cl)c1 | -0.19 | 12.3
42 | c1ccc(CN2CCc3ncnc(-c4ccsc4)c3CC2)nc1 | 0.199 | -6.45
43 | CC(C)CN1CCN(C)C2(CCN(Cc3ccsc3)CC2)C1=O | 1.25 | -3.28
44 | CN1CCN(C2CCN(CC(=O)NCC(F)(F)F)CC2)C1=O | -5.68 | -21
45 | NC(=O)C1CN(C(=O)Nc2ccccc2N2CCCCCC2)CCO1 (stereo not given) | 0.991 | 7.25
